From the supplement of paper PMC10849652
The full data set covers some 8,800 targets. This sample favours those with a hit. About 0.5% of all pairs of compound and target were hits. A number with no mark means an inactive call.

Assays:
Assay in all cases: log2 fold change, soluble protein after heating vs DMSO (PISA); higher = thermal stabilisation; K562 lysate, 10 uM; active = over 0.2 and 3.5 SD of the protein, either way, in both replicates (recomputed)
nilotinib = compound: Cc1cn(-c2cc(NC(=O)c3ccc(C)c(Nc4nccc(-c5cccnc5)n4)c3)cc(C(F)(F)F)c2)cn1 [nilotinib]
Summary of the method: (§1)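 K562 pellets were dounce-homogenised in PBS pH 7.4 with 1 mM MgCl2, and the crude extract at 1 mg/mL protein was treated with 10 μM compound for 30 min. Aliquots were heated for 3 min across 48°C-58°C, pooled, and brought to 0.5% NP-40 at 4°C; soluble protein was the supernatant after 21,000xg for 90 min. Soluble protein was quantified by TMTpro 16plex LC-MS/MS with channel sums equalised, and reported as log2 fold change in thermal stability against DMSO controls, with values from duplicates.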

[1] = compound: Cc1nc(Nc2n[nH]c3c2CN(C(=O)N[C@H](CN(C)C)c2ccccc2)C3(C)C)c2sccc2n1
Summary of the method: as §1

dasatinib = compound: Cc1nc(Nc2ncc(C(=O)Nc3c(C)cccc3Cl)s2)cc(N2CCN(CCO)CC2)n1 [dasatinib]
Summary of the method: as §1

[2] = compound: Cc1ncc(-c2ccnc(Nc3ccc(S(C)(=O)=O)cc3)n2)n1C(C)C
Summary of the method: as §1

[3] = compound: Cn1cc(-c2ccc3c(c2)CCN3C(=O)Cc2cccc(C(F)(F)F)c2)c2c(N)ncnc21
Summary of the method: as §1

quisinostat = compound: Cn1cc(CNCC2CCN(c3ncc(C(=O)NO)cn3)CC2)c2ccccc21 [quisinostat]
Summary of the method: as §1

tipifarnib = compound: Cn1cncc1[C@@](N)(c1ccc(Cl)cc1)c1ccc2c(c1)c(-c1cccc(Cl)c1)cc(=O)n2C [tipifarnib]
Summary of the method: as §1

[4] = compound: NC(=O)Nc1cc(-c2cccc(F)c2)sc1C(=O)N[C@H]1CCCNC1
Summary of the method: as §1

[5] = compound: NC(=O)c1cnc(N[C@@H]2CCCC[C@@H]2N)nc1Nc1cccc(-n2nccn2)c1
Summary of the method: as §1

[6] = compound: NC1(c2ccc(-c3nc4ccn5c(=O)[nH]nc5c4cc3-c3ccccc3)cc2)CCC1
Summary of the method: as §1

[7] = compound: NCC(=O)Nc1ccc(-n2nc(C(F)(F)F)cc2-c2ccc3c(ccc4ccccc43)c2)cc1
Summary of the method: as §1

vorinostat = compound: O=C(CCCCCCC(=O)Nc1ccccc1)NO [vorinostat]
Summary of the method: as §1

silmitasertib = compound: O=C(O)c1ccc2c(c1)nc(Nc1cccc(Cl)c1)c1ccncc12 [silmitasertib]
Summary of the method: as §1

[8] = compound: O=C1NC(=O)C(c2cnc3ccccn23)=C1c1cn2c3c(cc(F)cc13)CN(C(=O)N1CCCCC1)CC2
Summary of the method: as §1

entospletinib = compound: c1cn2cc(-c3ccc4cn[nH]c4c3)nc(Nc3ccc(N4CCOCC4)cc3)c2n1 [entospletinib]
Summary of the method: as §1

Chain of UniProt Q9NUY8 (Q9NUY8 whole entry, looked up): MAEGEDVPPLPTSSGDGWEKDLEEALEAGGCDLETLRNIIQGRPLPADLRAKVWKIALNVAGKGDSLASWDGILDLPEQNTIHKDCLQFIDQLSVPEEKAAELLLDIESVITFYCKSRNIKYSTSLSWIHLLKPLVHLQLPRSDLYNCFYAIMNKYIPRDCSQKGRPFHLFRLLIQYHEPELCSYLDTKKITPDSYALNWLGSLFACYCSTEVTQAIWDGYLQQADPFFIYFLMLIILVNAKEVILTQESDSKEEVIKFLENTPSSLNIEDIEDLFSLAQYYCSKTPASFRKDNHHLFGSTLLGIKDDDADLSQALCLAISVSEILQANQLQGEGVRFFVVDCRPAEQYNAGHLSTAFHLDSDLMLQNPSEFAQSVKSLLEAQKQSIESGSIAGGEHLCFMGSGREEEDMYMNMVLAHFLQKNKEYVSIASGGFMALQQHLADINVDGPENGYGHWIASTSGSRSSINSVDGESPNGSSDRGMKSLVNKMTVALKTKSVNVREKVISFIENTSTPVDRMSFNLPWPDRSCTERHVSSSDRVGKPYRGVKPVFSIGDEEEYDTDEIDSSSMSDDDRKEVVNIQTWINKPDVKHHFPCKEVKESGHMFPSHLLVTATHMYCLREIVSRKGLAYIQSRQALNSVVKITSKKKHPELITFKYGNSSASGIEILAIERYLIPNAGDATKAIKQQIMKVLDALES
Chain of UniProt P06753 (P06753 whole entry, looked up): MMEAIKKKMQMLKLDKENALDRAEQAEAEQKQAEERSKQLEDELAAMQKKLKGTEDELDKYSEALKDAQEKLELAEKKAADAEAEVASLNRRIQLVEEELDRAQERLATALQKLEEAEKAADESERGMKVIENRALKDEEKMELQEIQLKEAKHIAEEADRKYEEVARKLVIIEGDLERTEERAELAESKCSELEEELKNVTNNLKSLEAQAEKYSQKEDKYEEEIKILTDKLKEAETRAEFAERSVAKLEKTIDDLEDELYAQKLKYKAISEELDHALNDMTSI
Chain of UniProt Q96F44 (Q96F44 whole entry, looked up): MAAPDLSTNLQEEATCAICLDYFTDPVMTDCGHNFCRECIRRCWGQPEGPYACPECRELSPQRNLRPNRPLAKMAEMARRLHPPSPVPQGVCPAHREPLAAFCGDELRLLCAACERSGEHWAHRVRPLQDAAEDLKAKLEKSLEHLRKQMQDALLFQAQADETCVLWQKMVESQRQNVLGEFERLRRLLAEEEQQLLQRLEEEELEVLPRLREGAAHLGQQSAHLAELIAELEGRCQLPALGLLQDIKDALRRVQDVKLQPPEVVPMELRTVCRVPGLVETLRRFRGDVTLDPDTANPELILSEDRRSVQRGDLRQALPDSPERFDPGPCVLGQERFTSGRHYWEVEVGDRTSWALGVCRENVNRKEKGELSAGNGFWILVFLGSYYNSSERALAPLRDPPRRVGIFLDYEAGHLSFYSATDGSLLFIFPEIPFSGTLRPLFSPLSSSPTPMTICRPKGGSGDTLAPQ
Chain of UniProt O75865 (O75865 whole entry, looked up): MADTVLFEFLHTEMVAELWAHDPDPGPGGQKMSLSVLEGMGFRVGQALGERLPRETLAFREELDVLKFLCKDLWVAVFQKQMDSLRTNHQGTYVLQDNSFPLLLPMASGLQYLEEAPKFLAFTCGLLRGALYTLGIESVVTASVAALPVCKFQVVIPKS
Chain of UniProt P22314 (P22314 whole entry, looked up): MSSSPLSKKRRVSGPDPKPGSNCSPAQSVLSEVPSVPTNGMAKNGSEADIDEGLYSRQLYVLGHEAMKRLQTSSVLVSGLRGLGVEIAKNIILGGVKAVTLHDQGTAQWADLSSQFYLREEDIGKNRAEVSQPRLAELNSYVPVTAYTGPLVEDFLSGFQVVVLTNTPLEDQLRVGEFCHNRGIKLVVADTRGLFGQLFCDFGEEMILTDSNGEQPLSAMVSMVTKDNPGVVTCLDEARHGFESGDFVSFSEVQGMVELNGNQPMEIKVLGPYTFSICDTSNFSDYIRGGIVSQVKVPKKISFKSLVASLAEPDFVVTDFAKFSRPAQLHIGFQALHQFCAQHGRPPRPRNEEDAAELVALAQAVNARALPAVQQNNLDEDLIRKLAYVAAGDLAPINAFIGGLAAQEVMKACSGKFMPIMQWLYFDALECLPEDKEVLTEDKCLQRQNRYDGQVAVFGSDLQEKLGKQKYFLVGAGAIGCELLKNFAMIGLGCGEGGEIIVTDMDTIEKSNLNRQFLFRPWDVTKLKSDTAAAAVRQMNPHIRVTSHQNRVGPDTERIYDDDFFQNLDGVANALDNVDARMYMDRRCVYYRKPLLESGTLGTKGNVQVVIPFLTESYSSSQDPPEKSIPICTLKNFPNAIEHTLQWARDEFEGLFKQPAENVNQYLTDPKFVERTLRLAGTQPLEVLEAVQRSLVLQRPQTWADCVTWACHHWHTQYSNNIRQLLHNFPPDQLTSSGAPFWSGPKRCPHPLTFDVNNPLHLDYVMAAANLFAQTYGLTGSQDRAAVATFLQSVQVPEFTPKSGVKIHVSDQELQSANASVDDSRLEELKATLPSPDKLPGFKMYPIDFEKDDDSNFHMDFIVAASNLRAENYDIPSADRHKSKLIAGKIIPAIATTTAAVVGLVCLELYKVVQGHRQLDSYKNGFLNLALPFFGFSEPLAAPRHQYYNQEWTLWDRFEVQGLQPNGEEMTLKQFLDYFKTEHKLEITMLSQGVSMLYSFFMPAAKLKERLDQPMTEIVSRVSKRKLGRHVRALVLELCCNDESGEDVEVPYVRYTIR
Chain of UniProt Q13509 (Q13509 whole entry, looked up): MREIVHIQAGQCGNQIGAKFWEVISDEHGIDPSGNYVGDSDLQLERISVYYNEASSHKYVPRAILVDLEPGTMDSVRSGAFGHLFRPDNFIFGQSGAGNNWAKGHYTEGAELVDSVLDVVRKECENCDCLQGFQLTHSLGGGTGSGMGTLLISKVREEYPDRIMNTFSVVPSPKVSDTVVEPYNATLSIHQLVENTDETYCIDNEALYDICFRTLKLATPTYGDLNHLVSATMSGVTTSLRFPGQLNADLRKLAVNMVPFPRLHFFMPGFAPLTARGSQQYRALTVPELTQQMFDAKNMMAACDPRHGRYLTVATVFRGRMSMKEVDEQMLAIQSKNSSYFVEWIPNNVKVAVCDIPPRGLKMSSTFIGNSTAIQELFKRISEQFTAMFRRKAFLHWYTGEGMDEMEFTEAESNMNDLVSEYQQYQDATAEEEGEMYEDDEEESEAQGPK
Chain of UniProt Q12933 (Q12933 whole entry, looked up): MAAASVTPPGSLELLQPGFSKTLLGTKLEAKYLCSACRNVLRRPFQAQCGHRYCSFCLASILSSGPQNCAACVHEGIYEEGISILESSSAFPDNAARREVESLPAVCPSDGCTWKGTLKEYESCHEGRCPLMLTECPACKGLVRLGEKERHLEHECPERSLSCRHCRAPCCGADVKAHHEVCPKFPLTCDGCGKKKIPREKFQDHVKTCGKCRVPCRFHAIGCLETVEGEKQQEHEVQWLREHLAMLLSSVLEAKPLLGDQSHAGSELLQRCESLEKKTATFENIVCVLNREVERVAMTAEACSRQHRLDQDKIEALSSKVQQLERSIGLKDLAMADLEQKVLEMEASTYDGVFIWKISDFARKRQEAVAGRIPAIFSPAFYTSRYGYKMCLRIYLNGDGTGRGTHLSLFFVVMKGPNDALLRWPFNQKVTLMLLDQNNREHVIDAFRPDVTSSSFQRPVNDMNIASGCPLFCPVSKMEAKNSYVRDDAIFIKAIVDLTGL
Chain of UniProt Q5JUR7 (Q5JUR7 whole entry, looked up): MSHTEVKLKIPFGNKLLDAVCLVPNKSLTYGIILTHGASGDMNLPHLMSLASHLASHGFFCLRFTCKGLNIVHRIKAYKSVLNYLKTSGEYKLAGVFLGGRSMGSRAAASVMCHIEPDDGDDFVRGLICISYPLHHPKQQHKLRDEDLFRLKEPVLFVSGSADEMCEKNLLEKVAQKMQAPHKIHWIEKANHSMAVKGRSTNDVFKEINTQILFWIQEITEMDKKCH
Chain of UniProt Q04726 (Q04726 whole entry, looked up): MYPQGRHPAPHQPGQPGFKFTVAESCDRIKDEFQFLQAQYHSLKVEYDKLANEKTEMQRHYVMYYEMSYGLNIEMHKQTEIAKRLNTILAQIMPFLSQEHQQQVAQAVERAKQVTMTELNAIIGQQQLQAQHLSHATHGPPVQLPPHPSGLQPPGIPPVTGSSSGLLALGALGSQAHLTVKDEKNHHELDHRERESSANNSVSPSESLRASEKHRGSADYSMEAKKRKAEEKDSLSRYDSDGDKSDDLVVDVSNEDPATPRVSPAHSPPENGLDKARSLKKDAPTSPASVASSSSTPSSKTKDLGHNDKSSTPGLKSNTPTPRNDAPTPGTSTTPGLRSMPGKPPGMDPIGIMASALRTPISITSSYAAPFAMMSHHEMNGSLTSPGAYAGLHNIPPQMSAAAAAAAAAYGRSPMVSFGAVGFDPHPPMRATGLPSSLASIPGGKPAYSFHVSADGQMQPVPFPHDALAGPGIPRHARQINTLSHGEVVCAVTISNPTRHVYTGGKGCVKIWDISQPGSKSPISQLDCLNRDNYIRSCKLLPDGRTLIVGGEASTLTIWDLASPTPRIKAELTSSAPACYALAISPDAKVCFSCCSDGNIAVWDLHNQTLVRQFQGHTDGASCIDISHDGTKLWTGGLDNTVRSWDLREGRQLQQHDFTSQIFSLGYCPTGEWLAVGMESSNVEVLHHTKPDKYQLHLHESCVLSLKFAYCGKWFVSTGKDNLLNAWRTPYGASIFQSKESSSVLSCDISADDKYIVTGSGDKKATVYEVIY
Chain of UniProt Q8N511 (Q8N511 whole entry, looked up): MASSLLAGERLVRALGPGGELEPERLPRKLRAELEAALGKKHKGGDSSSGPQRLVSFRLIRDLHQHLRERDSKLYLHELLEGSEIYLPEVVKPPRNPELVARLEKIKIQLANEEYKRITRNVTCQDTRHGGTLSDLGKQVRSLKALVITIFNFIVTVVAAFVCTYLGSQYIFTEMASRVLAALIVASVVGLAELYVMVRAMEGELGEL
Chain of UniProt Q9P0S9 (Q9P0S9 whole entry, looked up): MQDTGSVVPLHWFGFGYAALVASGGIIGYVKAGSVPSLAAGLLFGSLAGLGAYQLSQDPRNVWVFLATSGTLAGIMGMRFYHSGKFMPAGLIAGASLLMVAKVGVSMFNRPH

Target | log2 fold change (nilotinib) | log2 fold change [1] | log2 fold change (dasatinib) | log2 fold change [2] | log2 fold change [3] | log2 fold change (quisinostat) | log2 fold change (tipifarnib) | log2 fold change [4] | log2 fold change [5] | log2 fold change [6] | log2 fold change [7] | log2 fold change (vorinostat) | log2 fold change (silmitasertib) | log2 fold change [8] | log2 fold change (entospletinib)
TBC1D23 (UniProt Q9NUY8) | 0.013 | -0.018 | -0.001 | -0.005 | -0.021 | -0.028 | 0.018 | 0.01 | -0.032 | -0.004 | 0.031 | -0.252 (active) | -0.023 | -0.001 | 0
TRIM11 (UniProt Q96F44) | -0.019 | 0.053 | -0.021 | 0.055 | 0.023 | -0.104 | -0.015 | -0.019 | -0.004 | -0.023 | 0.018 | -0.222 (active) | 0.046 | -0.035 | -0.045
TRIM33 (UniProt H0Y612) | -0.021 | 0.153 | 0.043 | 0.138 | -0.033 | -0.238 | -0.052 | 0.069 | -0.036 | -0.106 | -0.039 | -0.335 (active) | 0.061 | 0.03 | 0.084
TROAP (UniProt Q12815) | -0.041 | 0.023 | -0.071 | 0.037 | 0.043 | -0.096 | -0.005 | 0.007 | 0.031 | -0.018 | 0.003 | -0.382 (active) | 0.003 | 0.014 | -0.057
TUBB3 (UniProt Q13509) | 0.029 | -0.028 | -0.027 | -0.003 | 0.024 | -0.004 | -0.013 | 0.039 | 0.006 | 0.006 | -0.012 | -0.688 (active) | 0.04 | 0.006 | -0.002
UBA1 (UniProt P22314) | -0.004 | 0.014 | -0.026 | 0.002 | 0.028 | -0.019 | -0.01 | 0.019 | 0.008 | -0.011 | 0.018 | -0.371 (active) | 0.01 | -0.003 | 0.02
TLE3 isoform 4 (UniProt Q04726) | 0.011 | 0.053 | -0.002 | 0.001 | -0.038 | 0.008 | -0.003 | 0.012 | 0.001 | -0.003 | 0.011 | 0.047 | -0.052 | -0.018 | -0.009
TERF2IP (UniProt Q9NYB0) | 0.012 | 0.013 | 0.018 | 0.009 | 0.005 | 0.024 | -0.012 | 0.011 | -0.017 | -0.003 | 0.038 | 0.072 | 0.008 | 0.011 | 0.011
TMEM199 (UniProt Q8N511) | 0.005 | 0.005 | -0.011 | 0.001 | 0.046 | 0.031 | 0.026 | 0 | 0.005 | 0.068 | 0.021 | 0.13 | -0.017 | -0.005 | 0.008
TRMT10A (UniProt Q8TBZ6) | 0.008 | -0.027 | -0.07 | 0.019 | 0.013 | -0.028 | 0.005 | 0.01 | 0.028 | -0.01 | 0.032 | 0.072 | -0.058 | -0.063 | -0.012
TTI2 (UniProt Q6NXR4) | 0.022 | 0.029 | -0.051 | 0.044 | 0.01 | -0.009 | -0.018 | -0.003 | 0.049 | -0.013 | 0.05 | -0.303 (active) | 0.015 | 0.034 | 0.005
TMEM263 (UniProt Q8WUH6) | 0.151 | 0.153 | -0.134 | -0.079 | 0.011 | 0.021 | -0.512 (active) | 0.063 | -0.021 | -0.154 | 0.053 | 0.289 | -0.15 | -0.113 | -0.034
TPM3 (UniProt P06753) | 0.014 | -0.033 | 0.023 | 0.028 | -0.012 | 0.046 | 0.033 | -0.042 | -0.02 | 0.034 | 0.004 | 0.112 | 0.012 | -0.004 | 0.008
TTI1 (UniProt O43156) | -0.007 | 0.004 | 0.005 | 0.001 | 0.016 | -0.047 | -0.015 | -0.003 | 0.01 | -0.001 | -0.037 | -0.452 (active) | 0.089 | -0.019 | -0.017
TIMELESS (UniProt Q9UNS1) | 0.018 | -0.039 | -0.082 | 0.024 | 0.005 | -0.137 | -0.052 | 0.045 | 0.029 | -0.035 | 0 | -0.412 (active) | 0.018 | 0.062 | 0.017
TEX30 (UniProt Q5JUR7) | -0.036 | 0.072 | -0.109 | 0.003 | -0.004 | 0.007 | 0 | 0.046 | -0.017 | -0.052 | 0.035 | -0.534 (active) | 0.041 | -0.006 | 0.001
TRAF2 isoform 2 (UniProt Q12933) | -0.02 | 0.008 | -0.024 | 0.042 | 0.01 | -0.024 | 0.005 | -0.016 | 0.001 | -0.016 | 0.014 | -0.269 (active) | 0.024 | 0.031 | 0.005
TRAPPC6A isoform 2 (UniProt O75865) | 0.015 | -0.09 | -0.026 | 0.02 | -0.058 | 0.006 | 0.048 | -0.048 | -0.008 | 0.076 | -0.048 | -0.038 | 0.013 | -0.002 | -0.157
TMEM14C (UniProt Q9P0S9) | 0.065 | -0.089 | 0.031 | 0.13 | 0.029 | -0.299 | -0.017 | 0.029 | -0.13 | -0.07 | -0.032 | -0.018 | 0.013 | 0.058 | 0.091
